Data as given in PubChem BioAssay (NCI).
Compounds without any hit were thinned out: in the full panel of roughly 83,000, 20% have a hit.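 Single-concentration screen, 48 h exposure, 96-well plates. Endpoint: percent growth. Below 10 = active.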 Unmarked numbers belong to inactive results. Activity calls are given as the source filed them.

What follows are compounds tested on SR leukemia (assay: NCI-60 one-dose screen, 48 h (100 = growth as untreated, 0 = no growth, -100 = all killed)). Conditions: 10 µM unless noted.

| SMILES | growth |
| --- | --- |
| COC(=O)C(Cc1ccccc1)NS(=O)(=O)/N=C1\NC(=O)NC1=C(Cl)Cl (centres undefined) | 82.9% |
| [Cl][Ru].c1ccc(-c2cccc(-c3ccccn3)n2)nc1.c1ccc(-c2ccnc3c2ccc2c(-c4ccccc4)ccnc23)cc1 | 11% |
| NS(=O)(=O)c1ccc(Nc2nc(Nc3ccccc3)nc(-n3nc(-c4ccccc4)cc3-c3ccccc3)n2)cc1 | 0.684% (active) |
| COc1ccccc1/C=C/C=N/NC1=NC2C(S1)N(C)C(=O)N2C (centres undefined) | 13.2% |
| O=C(c1ccc(O)cc1)C1[C@H](c2ccc(Cl)cc2)[C@@H](c2ccccc2)NC12C(=O)Nc1ccc(Cl)cc12 (some centres undefined) | 9.52% (active) |
| CC(C)Sc1nc(Nc2ccc(S(N)(=O)=O)cc2)c(C#N)c(-c2ccc(F)cc2)n1 | -36.9% (active) |
| Nc1cc(-c2c[nH]c3ccccc23)nc2cc(-c3c[nH]c4ccccc34)nn12 | 14% |
| Cc1nc2cnc(N)c(C#Cc3cncc(C(=O)Nc4ccc(Cl)c(C(F)(F)F)c4)c3)c2nc1C | -18.8% (active) |
| CCN1C(=S)N(CC)C2C1N=C(SC)N2/N=C/C=C/c1ccccc1[N+](=O)[O-] (centres undefined) | 75% |
| COc1ccc(/C=N/NC(=O)c2[nH]c3ccc(Br)cc3c2-c2ccccc2)o1 | 17.7% |
| NS(=O)(=O)c1cccc(Nc2nc(SCC(=O)c3ccc([N+](=O)[O-])cc3)nc3ccccc23)c1 | 17.5% |
| COc1cc(/C=C/C(=O)c2ccccc2)ccc1Oc1nc(NCCO)nc(N2CCOCC2)n1 | 8.72% (active) |
| COC1CCN(Cc2ccc3c(NNC(=O)c4cnccn4)nc4cc(F)ccc4n23)C1 (centres undefined) | 1.51% (active) |
| CS(=O)(=O)Nc1ccc(-c2nn(-c3ccc(S(C)(=O)=O)cc3)cc2/C=C/C(=O)c2ccc(NC(=O)CO[N+](=O)[O-])cc2)cc1 | 92.1% |
| O=C(Nc1nc2ccc(O)cc2s1)c1cccc(C(F)(F)F)c1 | 75.7% |
| c1ccc2c(NCCCn3ccnc3)c3oc4ccccc4c3nc2c1 | -2.89% (active) |
| CC(C)NC(=O)c1cc(-c2ccc(NC(=O)Nc3ccc(N4CCOCC4)c(C(F)(F)F)c3)cc2)nc2cccnc12 | 10.2% |
| Cn1c(SCC(=O)c2cccs2)nc2ccccc2c1=O | 90.4% |
| CS(=O)(=O)c1ccc(-c2nc3ccccn3c2/C=N/Nc2nc(-c3ccc(Br)cc3)cs2)cc1 | 95.1% |
| Clc1ccc2c(NCCCn3ccnc3)c3oc4ccccc4c3nc2c1 | 9.35% (active) |

| SMILES | growth |
| --- | --- |
| CCN1C(=S)N(CC)C2C1NN=C1SC(c3ccccc3)=CC(=O)N12 (centres undefined) | 52.1% |
| COc1ccc(-c2csc(N/N=C/c3c(-c4ccc(S(C)(=O)=O)cc4)nc4ccccn34)n2)cc1 | 94.5% |
| CSCCC(C(=O)O)N1C(=O)/C(=C/c2ccc(O)c(O)c2)SC1=S (centres undefined) | 103% |
| O=C1Nc2cc(Cl)ccc2/C1=C\c1ccc(OCc2ccc(Br)cc2F)cc1 | 27.4% |
| CN(C)CCCOc1c2ccc(Cl)cc2nc2c1oc1ccc(Cl)cc12 | -31.1% (active) |
| O=C(N/N=C/c1ccc(Br)s1)c1[nH]c2ccc(Br)cc2c1-c1ccccc1 | 10.1% |
| CC(=NNc1ncnc2ccccc12)c1ccc(S(C)(=O)=O)cc1 | 100% |
| O=C(N/N=C/c1ccco1)c1[nH]c2ccc(Br)cc2c1-c1ccccc1 | 11.2% |
| COc1ccc(NC2=CC(=O)C(C)=C(C)C2=O)cc1 | 82.3% |
| CN1C(=S)N(C)C2C1NN=C1SC(c3ccccc3)=CC(=O)N12 (centres undefined) | 65.4% |
| CC1=C(C)C(=O)C(Nc2ccccc2)=C(Cl)C1=O | 62.9% |
| C#Cc1nc(C2=C(C)/C(=N/OCc3ccccc3)CC2)cs1 | -52.4% (active) |
| COc1cc(/C=C/C(=O)c2ccc(C(F)(F)F)cc2)ccc1Oc1nc(NCCO)nc(N2CCOCC2)n1 | -8.21% (active) |
| CN1C(=O)N(c2ccccc2)C2N=C(N/N=C/c3ccccc3)SC21 (centres undefined) | 13.6% |
| COc1ccc(C(=O)c2cc(C(=O)/C=C/c3c(Cl)cccc3Cl)c3cc(C)ccn23)cc1 | 97% |
| Cn1cc(-c2cc(N)n3nc(-c4cn(C)c5ccc(F)cc45)cc3n2)c2cc(F)ccc21 | -16.2% (active) |
| CC(C)(C)Nc1nc2c(OCCc3ccccc3)cccn2c1-c1cccc(F)c1 | -0.873% (active) |
| C=CCSc1ccc2c(c1)C(N1CCNCC1)=Nc1ccccc1O2 | 14.4% [8.25 µM] |
| COc1ccc(-c2nc3ccc(-c4nnc(SCC(=O)Nc5ccc(C(=O)/C=C/c6ccccc6)cc5)o4)cc3[nH]2)cc1OC | 83.6% |
